Screening data (PubChem BioAssay)
Efflux pump inh – inhibitors of Candida efflux pumps in yeast, primary screen, S. cerevisiae, Nile Red, multiplex; S. cerevisiae Candida pump triplex; hit rate 0.44% among 330,000; inhibition, % at 10 µM;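 active means plate passing quality check with inhibition over a set limit, or well fluorescence over plate mean plus 4 SD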;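 further: Nile Red retained in pooled yeast measured as flow cytometry median fluorescence; 0% = buffer negative control and 100% = Enniatin B positive control; higher means more Nile Red kept so more efflux inhibition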
VLA-4 inh – inhibition in human VLA-4 binding assay, primary screen, VLA-4 allosteric modulator project, MLPCN library, flow cytometry, VLA-4 expressing cells | ligand binding flow cytometry | hit rate 0.2% among 330,000 | inhibition, % (about 7 µM as worked out from the volumes in the protocol) | AID 2557, 2010 | Integrin alpha-4 (Homo sapiens), P13612; in the data active means inhibition above about 50%
AHR activator – AHR activators, primary screen, cell-based, luminescence, luciferase reporter, human; AHR-responsive luciferase reporter cells; activation, % at 5 µM; hit rate 2.5% among 320,000; in the data active means activation above about 47%;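 further: 0% = vehicle wells and 100% = reference agonist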
ALR H2O2 inh – inhibitors of human ALR sulfhydryl oxidase, primary screen, biochemical, H2O2 detection, HRP-luminol luminescence, single point; FAD-linked sulfhydryl oxidase ALR (Homo sapiens), P55789; purified ALR, DTT oxidation; inhibition, % (no concentration beside the values); hit rate 3.8% among 290,000;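 active means mean replicate inhibition above about 79%, with every replicate also reaching it, limit read from the data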
Target sequence (P55789 whole entry, looked up): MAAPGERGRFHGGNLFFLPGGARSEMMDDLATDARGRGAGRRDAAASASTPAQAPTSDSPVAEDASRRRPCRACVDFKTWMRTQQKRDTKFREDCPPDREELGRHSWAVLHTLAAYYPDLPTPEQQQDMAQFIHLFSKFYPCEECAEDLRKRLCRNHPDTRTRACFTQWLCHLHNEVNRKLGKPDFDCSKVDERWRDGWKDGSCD
SUMO Mot1 rescue – yeast Mot1-301 growth rescue at high temperature, primary screen, SUMOylation pathway inhibitor project, S. cerevisiae, ATP luminescence, 38.5C | hit rate 1% among 320,000 | S. cerevisiae Mot1-301 growth rescue; percent above DMSO median, 100 means doubled | growth rescue, % at 18.8 µM;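 active means every valid replicate shows activation above 250% relative to neutral control wells; inactive means the rest, any valid replicate at or below 250%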;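 further: OY570 slx delta 5 strain wells were the positive control but not used for scaling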
Bfl-1 A1 inh – caspase 3/7 activation in MEF A1-2A-BIM cells, primary screen, A1 inhibitor project, cell-based, luminescence, HTS; Caspase-Glo 3/7 luminescence, 3 h; percent of clofoctol response, vehicle zero; caspase activation, % (no concentration beside the values); hit rate 0.066% among 330,000; AID 2462, 2010;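 active means over half of replicate activation scores above 10%, or exactly half above 10 with the replicate mean above 10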
Active calls of the source: *; i = inactive; ? = inconclusive; nt = not tested or not shown. Shown are actives, neighbours in structure and some others; about 7.2% of the full set was active somewhere.

SMILES	Efflux pump inh	VLA-4 inh	AHR activator	ALR H2O2 inh	SUMO Mot1 rescue	Bfl-1 A1 inh
COC(=O)c1[nH]c2ccccc2c1NC(=O)C(C)N1CC(C)OC(C)C1 (stereo not given)	0.0	6.8	1.8	-15.6	-23.0	1.5
CCOc1cc(/C=C2/C(=N)N3C=CSC3=NC2=O)ccc1OCCCOc1ccccc1C	-0.1	-13.6	12.2	-7.3	-0.8	40.5*
CCOC(=O)c1cc(C)sc1/N=C/C1=C(O)CCCC1=O	0.1	4.5	1.2	32.5	-6.7	1.1
CC1CCN(c2ccc(-c3ccc(NC(=O)C(F)(F)F)cc3)nn2)CC1	-0.1	13.4	49.9*	-2.8	13.4	-11.6
COc1ccc(C(=O)Nc2nnc(Cc3cccs3)s2)cc1OC	-0.1	0.0	77.7*	1.5	-4.8	0.7
O=C(O)c1cc(-c2ccc(/C=c3\sc4nc5ccc(Br)cc5n4c3=O)o2)ccc1Cl	1.6*	-144.4	11.8	92.8*	-25.3	0.4
Cn1c(CNC(=O)c2ccco2)nnc1SCC(=O)c1ccc(F)cc1	-0.1	-13.3	-0.6	85.7*	-14.5	-0.3
CSCC[C@H](NC(=O)[C@@H]1CSC2c3ccccc3C(=O)N21)C(=O)NCc1ccco1 (stereo not given in full)	-0.2	-5.2	3.7	0.4	1.7	0.1
O=C(NNc1c(Cl)cc(Cl)cc1Cl)c1cccc([N+](=O)[O-])c1	0.0	-11.9	8.1	92.7*	120.7	0.4
Cc1c(NC(=O)OCCNC(=O)Nc2ccccc2)sc(=S)n1C	-0.2	-5.2	-0.1	98.3*	212.8	?
O=C(CC1Nc2ccccc2NC1=O)Nc1cc(Cl)cc(Cl)c1 (stereo not given)	0.0	5.8	48.5*	-0.9	-18.8	-0.3
Cc1ccc2cccc(OCc3ccc(F)cc3)c2n1	0.0	19.9	16.9	-2.1	-15.4	1.4
CC(=O)c1c(C)[nH]c(C(=O)Nc2cccc(C)n2)c1C	0.3	15.9	5.2	-4.5	i	-4.1
COc1ccc(/C=N/NC(=O)c2ccco2)cc1Cn1nc(C)cc1C	0.0	5.6	3.8	77.2*	146.4	0.4
O=C(NNC(=S)Nc1ccccc1)c1ccccc1[N+](=O)[O-]	0.0	5.5	-2.5	71.7	-2.6	-0.6
CC(C)c1ccc(/C=N\NC(=O)c2ccc(Cn3cccn3)o2)cc1	-0.6	4.4	22.5	11.4	-20.8	-0.3
CCOC(=O)C(CSCC(=O)c1ccc(Br)cc1)NC(=O)OC(C)(C)C (stereo not given)	0.1	11.6	0.4	98.5*	-7.6	-0.4
COc1ccc(NC2=C(C(C)=O)C(c3ccc(N(C)C)cc3)C(C(C)=O)C(C)(O)C2)cc1 (stereo not given)	0.8	16.5	1.9	91.2*	40.0	-0.6
C/C(=N\Nc1ccc([N+](=O)[O-])cc1)c1cccc(N)c1	-0.2	10.2	-15.1	99.0*	96.9	-0.4
Cc1ccc(C(=O)COC(=O)CCCC(=O)Nc2cc(C(F)(F)F)ccc2Cl)cc1C	-0.3	8.8	-1.8	9.5	10.3	0.5
COc1ccccc1C(=O)NCCC(=O)N1CCN(S(=O)(=O)c2ccc(Cl)cc2)CC1	0.1	7.7	2.6	-3.9	-0.1	?
O=c1[nH]cccc1-c1nc2ccccc2[nH]1	0.1	5.3	21.6	-2.2	13.3	-1.3
Cc1ccc(CNC(=O)[C@H]2C[C@@H]2[C@H](NP(=O)(c2ccccc2)c2ccccc2)c2ccccc2)o1	-0.1	-2.1	-0.8	2.0	-9.7	-0.1
CCOC(=O)C1CCN(C2=NC(=O)/C(=C/c3ccc(O)cc3)S2)CC1	-0.1	7.5	-1.2	98.4*	12.7	-0.1
Cc1cccc(NC(=O)C2CCN(S(=O)(=O)c3c(C)noc3C)CC2)c1	0.4	9.8	4.5	-2.7	-8.5	1.5
SMILES	Efflux pump inh	VLA-4 inh	AHR activator	ALR H2O2 inh	SUMO Mot1 rescue	Bfl-1 A1 inh
CCC1CCCCN1C(=O)CSc1nnc(CNC(=O)c2cc(OC)c(OC)c(OC)c2)o1 (stereo not given)	0.0	5.2	0.3	4.0	50.3	2.3
CC(O)(C#CCN1CCCCCC1)c1ccccc1 (stereo not given)	0.1	12.9	65.9*	4.9	8.9	-0.7
COc1ccc(C(=O)/C=C/NCc2ccc(F)cc2)cc1OC	-0.2	10.2	0.6	-17.5	0.2	0.3
O=C(c1cc(C(=O)c2ccco2)cc(C(=O)c2ccco2)c1)c1ccco1	0.0	0.9	2.4	96.8*	-10.7	0.3
CC(=O)Nc1ccc(NCC(=O)c2ccccc2)cc1	-0.1	12.3	0.0	65.3	0.3	-4.4
CCc1ccccc1NC(=O)Nc1cccs1	0.3	33.3	50.0*	-6.3	-17.3	-0.1
O=C(COC(=O)c1ccc(Br)o1)Nc1ncc(Cl)cc1Cl	0.0	3.3	4.0	0.0	-7.0	-0.3
NC(=O)c1ccsc1NC(=O)COC(=O)COc1ccccc1F	-0.1	7.0	-1.6	77.6*	2.1	1.2
C=CCn1c(-c2ccccc2[N+](=O)[O-])n[nH]c1=S	0.0	4.6	-1.6	89.4*	-7.7	0.4
Cc1ccc(-c2cnn3c(N4CCOCC4)cc(C)nc23)cc1	0.0	4.7	nt	93.0*	356.6	-5.9
O=C(CO/N=C/c1cccc([N+](=O)[O-])c1)Nc1ccc2ccccc2c1	0.1	4.5	13.7	-11.5	338.0*	-0.9
CCN1C(=O)N[C@@H](CCc2ccccc2)C(C(C)=O)=C1C	0.0	5.2	1.4	-13.5	5.7	0.0
COc1ccccc1CNC(=O)C1CCCN(c2cnccn2)C1 (stereo not given)	-0.1	3.8	30.4	-8.1	-11.7	0.0
Oc1csc(Cc2nc(-c3ccc4ccccc4c3)cs2)n1	0.2	-14.2	83.4*	-9.7	12.8	-8.9
S=C(NN=C(C1CC1)C1CC1)Nc1ccccc1	0.0	-18.1	1.4	97.2*	nt	0.1
O=c1cc(/C=C/c2c(F)cccc2Cl)[nH]c2ccccc12	0.0	-3.7	61.0*	5.9	19.6	-2.1
Fc1ccccc1-c1nc(-c2ccc(Cl)cc2)no1	0.0	-8.1	85.4*	-36.8	318.0	-4.4
Cc1ccc(NC(=O)COC(=O)c2nn(C)cc2Cl)cc1	0.0	4.1	0.2	nt	-18.4	0.2
CC(=O)c1ccc(OC(=O)CCc2nc3ccccc3s2)cc1	0.0	-16.6	7.4	92.9*	-9.2	0.3
O=C(CCC(=O)c1ccc(-c2ccccc2)cc1)Nc1cccnc1	0.0	-1.6	3.2	-1.7	-20.5	-0.6
O=C(Nc1nncs1)c1ccc2c(c1)OCO2	-0.2	21.8	65.0*	-1.2	-16.3	-5.4
COCCn1nnnc1SCC(=O)Nc1ccc2c(c1)OCO2	0.1	9.0	68.1*	-18.1	2.8	0.6
O=C(/C=C/c1ccc(Cl)cc1)c1cccnc1	0.1	14.2	17.9	-7.0	173.7	0.5
